In all, about 110,000 compounds were measured (“z-score”: median about -0.1, highest 2% from about 2 on). For the sample, the highest values were picked, then their nearest neighbours and some compounds at random. Active and inactive are the calls of the source.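 Rule for the calls: active = z-score in the third read window above 3 or below -3; inactive = the rest.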
The molecules below were run against Metabotropic glutamate receptor 8 (Rattus norvegicus) (UniProt P70579) (assay: rat mGluR8 modulators via GIRK flux, primary screen, cell-based, thallium flux, HTS (AID 488969)). Conditions: HEK293 rat mGluR8, GIRK (G protein-gated inwardly rectifying potassium channel) thallium flux, FluoZin2; at 10 µM; stronger effect = higher value; submaximal glutamate (EC20) added with thallium.
Metabotropic glutamate receptor 8 (Rattus norvegicus), sequence (P70579 whole entry, looked up): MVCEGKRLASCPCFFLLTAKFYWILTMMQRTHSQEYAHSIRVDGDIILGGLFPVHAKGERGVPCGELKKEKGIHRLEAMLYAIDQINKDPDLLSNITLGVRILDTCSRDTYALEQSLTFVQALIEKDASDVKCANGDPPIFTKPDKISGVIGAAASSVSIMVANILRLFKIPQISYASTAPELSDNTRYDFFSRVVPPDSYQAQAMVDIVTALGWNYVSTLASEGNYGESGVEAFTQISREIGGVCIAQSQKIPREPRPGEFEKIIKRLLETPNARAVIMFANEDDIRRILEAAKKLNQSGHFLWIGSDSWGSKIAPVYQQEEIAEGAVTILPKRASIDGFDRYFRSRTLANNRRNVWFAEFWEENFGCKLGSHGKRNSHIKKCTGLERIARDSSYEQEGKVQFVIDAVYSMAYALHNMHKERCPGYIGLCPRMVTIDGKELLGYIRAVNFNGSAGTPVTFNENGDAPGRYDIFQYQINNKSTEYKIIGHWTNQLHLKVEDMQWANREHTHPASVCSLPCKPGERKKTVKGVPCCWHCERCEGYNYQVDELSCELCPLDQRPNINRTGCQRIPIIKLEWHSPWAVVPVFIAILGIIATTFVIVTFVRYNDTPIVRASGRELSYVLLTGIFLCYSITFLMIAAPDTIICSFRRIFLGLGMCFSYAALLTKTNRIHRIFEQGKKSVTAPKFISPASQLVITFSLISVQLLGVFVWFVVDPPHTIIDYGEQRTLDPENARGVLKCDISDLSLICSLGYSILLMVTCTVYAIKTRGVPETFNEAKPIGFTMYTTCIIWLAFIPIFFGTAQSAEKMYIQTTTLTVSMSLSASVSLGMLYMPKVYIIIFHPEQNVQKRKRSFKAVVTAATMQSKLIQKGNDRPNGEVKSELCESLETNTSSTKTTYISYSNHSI

Row | Structure (SMILES) | z-score
1 | O=C(NNC(=O)c1cccnc1SCc1cccc([N+](=O)[O-])c1)c1ccccn1 | 3.29 (active)
2 | C=CCN(CC=C)C(=S)NC(=O)c1ccc(OC)c(Br)c1 | 15.4 (active)
3 | COc1ccc2c(c1)-c1c(sn(-c3ccccc3)c1=S)C(C)(C)N2 | -0.192
4 | O=C(O)C1(NS(=O)(=O)c2ccc(Cl)cc2)CCCCC1 | -0.168
5 | Cc1ccc(-c2ccc(/C=N/NC(=S)Nc3ccccc3)o2)cc1[N+](=O)[O-] | 0.442
6 | C=CCn1c(SCC(=O)NCc2ccco2)nc2sc(C)c(C)c2c1=O | -0.948
7 | Cc1cc2[nH]c(=O)c3ccccc3n2n1 | 4.8 (active)
8 | CCOC(=O)CC1=C(C(=O)OCC)C(c2cccs2)C(C#N)=C(N)O1 (stereo not drawn) | 3.6 (active)
9 | Cc1ccc(-c2n[nH]c(=S)n2/N=C/c2ccc(C)s2)cc1 | 2.29
10 | Cc1ccc(-n2nc(CN3CCOCC3)c(-c3ccccc3)c2N)c(C)c1 | -0.0359
11 | O=C(Cn1c(=O)n(Cc2ccccc2)c(=O)c2ccccc21)NCc1ccco1 | -1.05
12 | C/C(=N\NC(=O)c1ccc(OC2CCCC2)cc1)c1ccc(C)s1 | 1.05
13 | Cc1ccc(C)c(N2CCN(C(=O)c3csc(C)c3C)CC2)c1 | 0.0161
14 | O=C(N/N=C\c1ccc(Sc2ccccn2)o1)c1cccc(F)c1 | -0.471
15 | Cc1c(C(=O)O)[nH]c2c1C(=O)CC(c1ccccc1)C2 (stereo not drawn) | -0.21
16 | Cn1c(N2CCC(C(N)=O)CC2)nc2c1c(=O)n(Cc1cccc(Br)c1)c(=O)n2C | -1.26
17 | CCn1ncc(/C=C/C(=O)Nc2c(C)nn(CC)c2C)c1C | -0.306
18 | COc1ccc(C(C[N+](=O)[O-])c2c(-c3ccccc3)cc3ccccn23)cc1 (stereo not drawn) | 0.715
19 | COc1cccc2cc(C(=O)N3CCN(c4ncccn4)CC3)c(=O)oc12 | -0.344
20 | COc1ccc(S(=O)(=O)N(Cc2ccccc2)Cc2nc3ccccc3c(=O)[nH]2)cc1 | -0.148
21 | CC1(C)NC(=O)N(CCSc2ccc(Cl)cc2)C1=O | -0.257
22 | COc1ccccc1N(CN1CCCC1=O)C(=O)c1ccccc1F | -0.699

Row | Structure (SMILES) | z-score
23 | O=C1Nc2ccccc2S/C1=C/Nc1cccc(Cl)c1 | -0.29
24 | COc1ccc(-c2ccc(CCC(=O)O)n2C(C)C)cc1 | -0.109
25 | COC(=O)c1ccc(-n2c(C)cc(C(=O)CSc3ccc(NC(C)=O)cc3)c2C)cc1 | 3.5 (active)
26 | CCOC(=O)c1c(-c2ccccc2)csc1NC(=O)C1CCCO1 (stereo not drawn) | -0.568
27 | C/C(=N/NC(=O)c1ccc(O)cc1)c1cccc([N+](=O)[O-])c1 | -0.369
28 | CCOCC(=O)Nc1cc([N+](=O)[O-])ccc1C | -0.688
29 | CC(=O)C1C(c2ccccc2)c2c(n[nH]c2C)CC1(C)O (stereo not drawn) | 0.241
30 | CCOC(=O)N1CCN(C(=O)CSc2ncnc3ccccc23)CC1 | 3.04 (active)
31 | COC(=O)[C@@H](NC(=O)Nc1ccc2c(c1)OCCO2)C(C)C | 0.876
32 | CCc1ccc(-c2nc(CN3CCC(C(=O)N4CCN(c5ccccc5)CC4)CC3)c(C)o2)cc1 | 2.2
33 | C/C(=N\NC(=O)c1cc2c(s1)CCC(C)C2)c1ccncc1 (stereo not drawn) | -0.506
34 | O=C(CNC(=O)c1cccc(F)c1)N/N=C/c1cccc([N+](=O)[O-])c1 | -0.00152
35 | COc1ccc(N2CCN(C(=O)CSc3nnc4c(C)cc5cc(C)ccc5n34)CC2)cc1 | 1.03
36 | Cc1ccccc1NC(=O)/C(C#N)=C\c1cccnc1 | -0.183
37 | Cc1ccc(S(=O)(=O)c2c(C)cc(C)nc2Cl)c(C)c1 | 4.41 (active)
38 | CCCCCn1ccc(=N)cc1 | 1.99
39 | N=C1CCCN1CC(=O)c1ccc(Cl)cc1 | 0.073
40 | COC(=O)c1c(C)[nH]c(C(=O)CSc2ncnc3sc(-c4ccccc4)cc23)c1C | 1.11
41 | CCC(c1nnnn1CCOC)N(Cc1cc2c(C)cc(C)cc2[nH]c1=O)CC1CCCO1 (stereo not drawn) | -0.203
42 | COc1cc(NC(=O)c2ccc3c(c2)OCO3)c2ncccc2c1 | -0.168
43 | CCCN1C2=NS(=O)(=O)CCN2c2ccccc21 | 0.249
44 | Cc1ccc2oc(-c3ccc(C)c(NC(=S)NC(=O)c4cccs4)c3)nc2c1 | 0.703

Row | Structure (SMILES) | z-score
45 | CCOc1ccc(-n2nnnc2SCC(=O)N2CCOCC2)cc1 | -0.126
46 | COc1ccc(NC(=O)COC(=O)CC2CC3CCC2C3)c([N+](=O)[O-])c1 (stereo not drawn) | -0.182
47 | COc1ccccc1N(CC(=O)NCc1cccnc1)S(C)(=O)=O | 0.0794
48 | CCCCn1c(SCc2nc(N)nc(Nc3ccccc3C)n2)nc2ccccc2c1=O | 3.44 (active)
49 | Cc1ccc(C2c3c(oc4ccc(Cl)cc4c3=O)C(=O)N2CCCN2CCOCC2)o1 (stereo not drawn) | 3.95 (active)
50 | CCCCn1c(-c2csc3ccccc23)n[nH]c1=S | 2.3
51 | CCOC(=O)c1c(NC(=O)CSc2nc3ccccc3s2)sc(C(C)=O)c1C | -0.129
52 | Clc1ccc2c(c1)-c1nnc(Br)n1-c1ccccc1S2 | -4.38 (active)
53 | COC(=O)c1cnn2c(C(F)(F)F)cc(-c3ccccc3)nc12 | -0.00832
54 | O=C(CS(=O)(=O)c1ccc2ccccc2c1)Nc1ccccc1Cl | -0.351
55 | Cc1ccc(C)c(NC(=S)c2ccc3ccccc3n2)c1 | 0.103
56 | Cc1ccc(-c2nnn(CC(=O)NC3CC4CCC3C4)n2)cc1 (stereo not drawn) | 5.1 (active)
57 | CCOC(=O)c1cnc2c(Cl)cccc2c1NCCN(C)C | 0.313
58 | CN1CCN(CCC(=O)Nc2ccc3c(c2)OCO3)CC1 | 0.213
59 | O=CN1CCN(C(C(=O)NC2CCCC2)c2ccc(Cl)cc2)CC1 (stereo not drawn) | 0.0147
60 | O=C(NC(=S)Nc1ccccn1)c1ccc([N+](=O)[O-])cc1 | 0.166
61 | CCN(CC)CCn1cnc2c([nH]c3cccc(OC)c32)c1=O | -0.0646
62 | O=C(Nc1ccccc1)c1cccnc1N1CCCC1 | 0.569
63 | CCOC(=O)Cc1csc(NC(=O)C2C3C=CC(C3)C2C(=O)O)n1 (stereo not drawn) | -0.0933
64 | O=C(NC1CS(=O)(=O)CC1NCc1ccccc1)c1ccccc1 (stereo not drawn) | 0.00939
65 | COc1ccc(NC(=O)c2ocnc2C)cc1OC | -0.369
66 | Cc1ccc(NC(=O)c2ccc3c(c2)N(CC(=O)N2CCCCC2)C(=O)C(C)(C)O3)cc1 | -0.4

Row | Structure (SMILES) | z-score
67 | CCOC(=O)CSc1n[nH]c(NC(=O)c2cccc(C)c2)n1 | 2.67
68 | OCCNc1nc(N2CCCC2)nc(N2CCCC2)n1 | -0.968
69 | O=C(NC(=S)NCC1CCCO1)c1ccccc1Br (stereo not drawn) | 1.6
70 | CC(=O)N1c2c(ccc3ccccc23)C(C)CC12CCCCC2 (stereo not drawn) | -0.635
71 | O=C(CCC1CCCC1)NC1CCCCC1 | -0.0138
72 | C=CCNC(=O)CC(C)C(CCCCC)C(=O)O (stereo not drawn) | -0.15
73 | CC(C)(C)OC(=O)NCCc1nnc(SCC(N)=O)o1 | -0.0953
74 | Cc1ccc2oc(-c3cccc(NC(=S)NC(=O)/C=C/c4ccco4)c3)nc2c1 | -0.494
75 | Cc1ccc(C(C)(C)C)c(OCCCCN2CCCC2)c1 | 0.658
76 | O=C1c2cccc3cc(Br)cc(c23)C(=O)N1Nc1ccc(Br)cc1 | -0.252
77 | CC(=O)c1sc(Nc2nc3ccc(F)cc3s2)nc1C | 0.302
78 | CCCn1nnnc1NC(=O)c1cc(Cl)ccc1Cl | 0.462
79 | CC1=CC(=O)OC1Cc1ccncc1 (stereo not drawn) | 14.2 (active)
80 | CC(C)NC(=O)NC(=O)COc1ccc(Br)cc1Br | -0.136
81 | CC(C)(C)C1CCC(OCC(O)CN2CCN(c3ccccc3)CC2)CC1 (stereo not drawn) | -0.235
82 | Cc1ccc(OCC(=O)N/N=C/c2cccn2C)cc1 | 1.01
83 | Cc1cc(C(=O)OCC(=O)Nc2ccc(F)cc2)c(C)o1 | 2.45
84 | COC(=O)c1cc(=O)n(CCc2ccc(OC)cc2)c(=Nc2ccc(F)c(Cl)c2)s1 | 9.49 (active)
85 | COc1ccccc1NC(=O)COC(=O)c1ccc2c(c1)nc(C)n2-c1ccccc1 | -0.283
86 | CCN(CC)CCCNC(=O)C1c2ccccc2Oc2ccccc21 | 0.199
87 | CN(C(=S)NC(=O)c1ccccc1Br)C1CCCCC1 | 3.51 (active)
88 | CCOC(=O)c1cc(C(C)=O)c(=O)n(C)c1N | -0.198

Row | Structure (SMILES) | z-score
89 | COc1ccccc1C(=O)NNC(=S)NC(=O)c1sc2ccccc2c1Cl | 4.01 (active)
90 | O=C(COC(=O)Cc1cccc2ccccc12)Nc1ccccc1-c1ccccc1 | -0.174
91 | COCC(=O)Nc1nc2ccc(C)cc2s1 | 0.0888
92 | CCOC(=O)C1=C(C)N(C)C(=O)NC1c1ccc(C)s1 (stereo not drawn) | -0.0391
93 | O=C(CCCOc1ccccc1)Nc1ccc2c(c1)OCCO2 | 0.0498
94 | CCS(=O)(=O)NC(C)C(c1cccs1)N1CCN(c2ccc(F)cc2)CC1 (stereo not drawn) | 0.062
95 | COc1ccc(-c2cc3nc(C4CCN(C(=O)OC(C)(C)C)CC4)c(C(=O)O)cn3n2)cc1 | -0.691
96 | c1ccc(Nc2nc(-c3ccccn3)cs2)cc1 | -0.545
97 | CCn1c(SCC(=O)c2ccc(NC(C)=O)c(OC)c2)nnc1-c1ccc(NS(C)(=O)=O)cc1 | -0.0548
98 | Cc1ccc(NC(=O)c2nccnc2C(=O)O)cc1C | -0.208
99 | CCCn1nc(CC(=O)OCC)c2ccccc2c1=O | 0.73
100 | Cc1c(-c2ccccc2)nc2ccccc2c1C(=O)OCC(=O)Nc1ncc(C(F)(F)F)cc1Cl | 0.00577
101 | CCc1cc(-c2n[nH]c(=S)n2C(C)c2ccccc2)cs1 (stereo not drawn) | 2.55
102 | O=C(NCc1cccs1)c1cc(-c2cccc(Cl)c2)on1 | -1.01
103 | CSc1ccc(/C=N/NC(=O)CN2CCN(Cc3ccccc3)CC2)cc1 | -0.0744
104 | CC(C)OC(=O)CSc1nnc(SCc2cccc3ccccc23)s1 | -0.157
105 | Cc1ccccc1-c1nn[nH]n1 | -0.33
106 | Cc1cc(C)nc(/N=C(\N)Nc2ccc(F)c([N+](=O)[O-])c2)n1 | -0.14
107 | Cc1csc(SCC(=O)Nc2nc(-c3ccccc3)cs2)n1 | 1.07
108 | CNc1cccc2c1C(=O)c1ccccc1C2=O | -0.102

Reference: PubChem BioAssay AID488969 (Vanderbilt High Throughput Screening Facility, 2010)
